We go through nine compounds from PMC5540273 (PLoS ONE, 2017).

Structures are written as SMILES.

Test systems include CAMK1; CAMK2A; CAMK2B; CAMK2D; CAMK2G; CAMK4; CAMKK1; CAMKK2; CASK; CDC2L2; CDK2; CDK3; CDK4-cyclinD1; CDK4-cyclinD3; CDK4; CDK5; CDK7.
What all share (conditions): concentration: 1 μM, replicates: in singlicate; n = 1
Another assay relates to T1, CDC2L1.
T1 construct: gene CDK11B

For another assay, the system named is T2, CDC2L5.
T2 construct: gene CDK13

The subject of the next assay is T3, CDK11.
T3 construct: gene CDK19
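Also: KINOMEscan kinase panel screen.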

Turning to `O=C(Nc1ccccc1F)NC1CCN(c2ccnc(Nc3ccc(F)cc3)n2)CC1` [GSK1379800], the “%Inh” value with CAMK1 is 0%; with CAMK2A, 0%; in the assay on CAMK2B it was 0%; in the assay with CAMK2D it was 3%; in the assay with CAMK2G, 15%; with CAMK4 it was 0%. Further, the “%Inh” value in the assay on CAMKK1 is reported as 0%; in the assay on CAMKK2 it was 3%; in the assay with CASK, 0%; with CDC2L1, 0%; in the assay on CDC2L2 it was 34%; with CDC2L5, 0%. The “%Inh” value was 9% in the assay on CDK11; 0% with CDK2; 0% in the assay with CDK3; 2% in the assay with CDK4-cyclinD1; 0% in the assay with CDK4-cyclinD3; 28% with CDK4. For the same compound, the “%Inh” value with CDK5 and in the assay on CDK7 was 0% each time.
Regarding `Cc1ccc(C(=O)N2CC[C@@H](O)C2)cc1-n1c(C)cc(OCc2ccc(F)cc2F)c(Br)c1=O`, the “%Inh” value with CAMK1, with CAMK2A, in the assay with CAMK2B, in the assay with CAMK2D, in the assay with CAMK2G and in the assay with CAMK4 was 0% throughout. Further, the “%Inh” value in the assay on CAMKK1, in the assay with CAMKK2, in the assay with CASK, with CDC2L1, in the assay on CDC2L2 and in the assay with CDC2L5 was 0% throughout. Further, the “%Inh” value in the assay on CDK11, with CDK2, in the assay on CDK3, in the assay with CDK4-cyclinD1, in the assay on CDK4-cyclinD3 and with CDK4 was 0% each time. In addition, the “%Inh” value with CDK5 and with CDK7 was 0% in each case.
In the case of `COc1cc(Nc2nccc(N3CCC(NC(=O)Nc4cccc(C(C)=O)c4)C3)n2)cc(OC)c1OC` (stereo not drawn) [GSK1379753], the “%Inh” value with CAMK1 is 42%; with CAMK2A, 0%; in the assay with CAMK2B, 0%; in the assay with CAMK2D, 0%; with CAMK2G, 0%; with CAMK4, 0%. The “%Inh” value stood at 0% in the assay with CAMKK1; 4% in the assay on CAMKK2; 0% in the assay with CASK; 0% with CDC2L1; 14% with CDC2L2; 0% in the assay on CDC2L5. For the same compound, the “%Inh” value in the assay with CDK11 stood at 16%; in the assay on CDK2, 0%; in the assay on CDK3, 11%; in the assay with CDK4-cyclinD1, 0%; in the assay with CDK4-cyclinD3, 0%; in the assay on CDK4, 0%. Moreover, the “%Inh” value in the assay with CDK5 and in the assay with CDK7 was 0% in each case.
Take `COc1ccc(Nc2nccc(N3CCC(NC(=O)Nc4cccc(OC)c4)C3)n2)cc1` (stereo not drawn) [GSK1379742]: the “%Inh” value in the assay with CAMK1 is on record as 0%; in the assay with CAMK2A, 0%; in the assay on CAMK2B it was 0%; in the assay on CAMK2D it was 2%; with CAMK2G it was 9%; in the assay on CAMK4, 4%. The “%Inh” value in the assay on CAMKK1 was 5%; in the assay with CAMKK2 it was 4%; in the assay with CASK it was 13%; in the assay with CDC2L1, 0%; with CDC2L2, 0%; with CDC2L5, 0%. Also, the “%Inh” value with CDK11 is given as 56%; in the assay on CDK2, 0%; in the assay with CDK3, 27%; in the assay with CDK4-cyclinD1, 0%; in the assay with CDK4-cyclinD3, 0%; with CDK4, 13%. Besides, the “%Inh” value in the assay with CDK5 and in the assay with CDK7 was 0% in each case.
Regarding `COc1cc2c(cc1OCCN1CCNCC1)ncc1c3ccc(C#N)cc3[nH]c21`, the “%Inh” value with CAMK1 came to 10%; in the assay with CAMK2A, 96.8%; with CAMK2B, 86%; with CAMK2D, 88%; with CAMK2G it was 79%; in the assay with CAMK4 it was 0%. For the same compound, the “%Inh” value with CAMKK1 was found to be 80%; in the assay on CAMKK2 it was 64%; with CASK it was 25%; with CDC2L1, 14%; in the assay on CDC2L2 it was 0%; with CDC2L5, 8%. In addition, the “%Inh” value is recorded as 24% in the assay with CDK11; 0% with CDK2; 17% in the assay with CDK3; 31% with CDK4-cyclinD1; 0% in the assay on CDK4-cyclinD3; 6% with CDK4. The results for the “%Inh” value with CDK5 and in the assay on CDK7 were 3% and 99.7%, respectively.
With `O=C(O)C(F)(F)F.O=C(O)C(F)(F)F.O=c1[nH]ccc2nc(N[C@@H]3CCCNC3)nc(Nc3ccc(S(=O)(=O)N4CCOCC4)cc3)c12` [GSK2177277], the “%Inh” value is 88% with CAMK1; 100% in the assay on CAMK2A; 99.9% in the assay with CAMK2B; 54% in the assay with CAMK2D; 54% with CAMK2G; 95.6% in the assay on CAMK4. Besides, the “%Inh” value worked out at 94.2% in the assay with CAMKK1; 57% in the assay with CAMKK2; 2% in the assay with CASK; 0% in the assay on CDC2L1; 17% with CDC2L2; 0% in the assay on CDC2L5. In addition, the “%Inh” value came to 0% in the assay on CDK11; 88% in the assay on CDK2; 88% with CDK3; 98.1% in the assay on CDK4-cyclinD1; 99.8% with CDK4-cyclinD3; 62% with CDK4. Besides, the results for the “%Inh” value in the assay with CDK5 and in the assay with CDK7 were 90.8% and 99.6%, respectively.
Turning to `O=C(NC1CCN(c2ccnc(Nc3ccc(F)cc3)n2)C1)c1cc2ccccc2s1` (stereo not drawn) [GSK1379716], the “%Inh” value is 26% with CAMK1; 0% in the assay with CAMK2A; 0% in the assay on CAMK2B; 7% in the assay on CAMK2D; 23% in the assay on CAMK2G; 13% with CAMK4. Besides, the “%Inh” value is given as 10% in the assay with CAMKK1; 17% in the assay on CAMKK2; 22% with CASK; 0% in the assay with CDC2L1; 14% with CDC2L2; 0% in the assay with CDC2L5. The “%Inh” value in the assay with CDK11 amounted to 36%; in the assay with CDK2, 0%; in the assay with CDK3, 18%; in the assay with CDK4-cyclinD1, 14%; in the assay with CDK4-cyclinD3, 0%; in the assay with CDK4 it was 0%. In addition, the “%Inh” value is 7% in the assay on CDK5 and 0% with CDK7.
`Nc1n[nH]c2cnc(-c3ccccc3)cc12` [SB-642124]: the “%Inh” value with CAMK1 was determined as 5%; in the assay with CAMK2A it was 0%; in the assay on CAMK2B, 13%; with CAMK2D, 17%; in the assay on CAMK2G, 22%; with CAMK4 it was 0%. The “%Inh” value turned out to be 1% with CAMKK1; 0% in the assay on CAMKK2; 26% with CASK; 0% in the assay with CDC2L1; 0% in the assay on CDC2L2; 0% with CDC2L5. The “%Inh” value is 0% in the assay with CDK11; 0% in the assay with CDK2; 9% with CDK3; 23% in the assay on CDK4-cyclinD1; 47% with CDK4-cyclinD3; 27% in the assay with CDK4. Moreover, the “%Inh” value stood at 0% in the assay on CDK5 and 22% in the assay on CDK7.
In the case of `COC(=O)Nc1nc2cc(Oc3ccc(NC(=O)Nc4cc(C(F)(F)F)ccc4F)cn3)ccc2[nH]1.Cl.Cl` [GW681170], the “%Inh” value in the assay on CAMK1 is reported as 17%; with CAMK2A, 0%; in the assay with CAMK2B, 0%; with CAMK2D, 42%; with CAMK2G, 57%; with CAMK4, 0%. Besides, the “%Inh” value with CAMKK1 is on record as 49%; in the assay on CAMKK2, 59%; in the assay with CASK, 0%; in the assay on CDC2L1, 0%; in the assay on CDC2L2, 18%; in the assay with CDC2L5 it was 69%. Besides, the “%Inh” value in the assay with CDK11 is 98.1%; in the assay on CDK2 it was 16%; with CDK3, 7%; in the assay with CDK4-cyclinD1, 7%; in the assay on CDK4-cyclinD3, 0%; in the assay with CDK4 it was 50%. For the same compound, the “%Inh” value with CDK5 came out at 0%; in the assay with CDK7, 94.1%.
